Screening data (PubChem BioAssay)
Only some compounds are listed: those with a hit (about 8% of all), similar ones and a draw of the others.
SARS PLpro yeast: qHTS of Yeast-based Assay for SARS-CoV PLP. Potency, µM (top dose mostly 32.9 µM), actives largely listed as activators. 330,000 tested, 0.19% active. AID 485353, 2010. S. cerevisiae expressing SARS-CoV PLpro, growth rescue; calls by dose curve; further: nearly all actives have a fitted effect of over 55% in size
HCMV inh: qHTS Assay for inhibitors of the human cytomegalovirus (HCMV). HFF cells, HCMV-luciferase reporter, 72 h; hits give low values. activity change, negative = inhibition, % at 57.5 µM. 410,000 tested, 4.5% active. AID 1259415, 2018; in the data active means activity change below about -60%; inconclusive means no clear call, values can overlap the other calls; inactive means above about -39%
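HFF cells seeded 16 h at 37C, treated with compounds, infected with luciferase-reporter HCMV at MOI 1 PFU/cell; luciferase read at 72 h post infection, normalized to buffer-only and Salinomycin controls.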
LASV entry inh: qHTS for Inhibitors of binding or entry into cells for Lassa Virus; Lassa virus pseudotype entry inhibition, cell reporter; Potency, µM (highest dose often 37.9 µM), actives largely listed as inhibitors; 300,000 tested, 1.2% active; AID 540256, 2011; calls by dose curve; tested in HEK293 cells; further: nearly all actives have a fitted effect of over 50% in size
HCV inh: qHTS Assay for Inhibitors of Hepatitis C Virus (HCV). Potency, µM (top dose mostly 41.8 µM), usual class: inhibitors. AID 651820, 2012. 340,000 tested, 3.4% active. Huh7.5.1 HCVcc-Cre infection, luciferase reporter, 44 h
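A cell-based infection assay in which seeded cells (1,000 per well) receive test compound after 4 h, are inoculated with HCVcc-Cre at approximately 0.5 moi, and are incubated 44 h before luminescence detection.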
Marburg entry inh: qHTS for inhibitors of binding or entry into cells for Marburg Virus; Potency, µM (titrated, usually from 37.8 µM), usual class: inhibitors; Marburg virus pseudotyped entry inhibition, cell reporter; 300,000 tested, 1.8% active; calls by dose curve; tested in HEK293 cells
FMDV inh: High Throughput Screening for Foot and Mouth Disease Virus Antivirals. FMDV antiviral cell-based qHTS. AID 1159524, 2015. 410,000 tested, 1.2% active. Potency, µM (highest dose often 57.9 µM), hits mostly inhibitors; calls by dose curve; tested in HEK293T cells; further: read-out not given here; nearly all actives have a fitted effect of over 45% in size
HCV inh confirm: qHTS Assay for Inhibitors of Hepatitis C Virus (HCV): Confirmation Assay for Cherry-picked Compounds. shares compounds with HCV inh. Potency, µM (top dose mostly 41.8 µM), usual class: inhibitors. HCVcc-Cre infectious virus cell assay, luciferase, inhibition. 640 tested, 78% active. AID 720575, 2013; further: nearly all actives have a fitted effect of over 80% in size
HCV cytotox: qHTS Assay for Inhibitors of Hepatitis C Virus (HCV): Cytotoxicity Counterscreen for Cherry-picked Compounds. 640 tested, 22% active. HCV host cell line cytotoxicity counterscreen. Potency, µM (series often up to 41.8 µM), hits mostly inhibitors. shares compounds with HCV inh. AID 720576, 2013;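 further: 44 h compound exposure; nearly all actives have a fitted effect of over 55% in size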
Numbers stand for hits. Unless noted, the call rests on the fitted dose curve; in most records, active means well fitted curve in the direction sought with a large enough effect; inconclusive means small, poorly fitted or top-dose-only effect, or another doubt; inactive means no such curve, though single readings can be large; an effect the other way counts as inactive or inconclusive.

What do the screens show for `CC(C)(Oc1ccc(Cl)cc1)C(=O)Nc1nnc2n1CCS2`?
HCMV inh: inactive; LASV entry inh: inactive; FMDV inh: inactive

Results for COc1ccc(-c2sc3cc(OC)c(OC)cc3c2C#CCCO)cc1 ?
SARS PLpro yeast: inactive; HCMV inh: inactive; HCV inh: inconclusive; FMDV inh: inactive

How did COC(=O)c1ccc(-n2ccnc2)cc1 do in these assays?
SARS PLpro yeast: inactive; HCMV inh: inactive; LASV entry inh: inactive; HCV inh: inactive; Marburg entry inh: inactive; FMDV inh: inactive

What do the screens show for `COc1cc2nc(N3CCCC(O)C3)c(CNCc3ccccc3F)cc2c(OC)c1OC` (centres undefined)?
FMDV inh: inactive

How did COP(=O)(OC)SCn1c(=O)oc2cc(Cl)cnc21 do in these assays?
HCMV inh: inactive

How did COc1cc(OC)cc(-c2c(-c3ccc(F)cc3)c3cc(-c4ccc5[nH]ccc5c4)ccc3n2C)c1 do in these assays?
SARS PLpro yeast: inactive; HCMV inh: inactive; HCV inh: 3.2µM; FMDV inh: inactive; HCV inh confirm: 7.9µM; HCV cytotox: inconclusive

How did O=C1CC(c2ccccc2)CC2=C1C(c1ccccn1)Nc1ccccc1N2 (centres undefined) do in these assays?
SARS PLpro yeast: inactive; HCMV inh: inactive; LASV entry inh: inactive; HCV inh: inactive; Marburg entry inh: inactive

Results for CCOC(=O)CCN1C(=O)[C@@H]2[C@H]3[C@H](O)[C@H](O)CC(=NNC(=O)OCc4ccccc4)[C@@H]3CC[C@H]2C1=O ?
LASV entry inh: inactive; Marburg entry inh: inactive

What do the screens show for `CN(C)c1oc(/C=C/c2ccc(F)cc2)nc1C#N`?
HCMV inh: inactive; LASV entry inh: inconclusive; Marburg entry inh: inconclusive; FMDV inh: inactive

What do the screens show for `COc1ccc(-c2ccc3oc(-c4ccc(OC)cc4)c(C#CCCO)c3c2)cc1`?
HCMV inh: inactive; HCV inh: 1.1µM; FMDV inh: inactive; HCV inh confirm: 2.2µM; HCV cytotox: inactive

What do the screens show for `CN(C(=O)CSc1nc2ccccc2n1Cc1cccc(C(F)(F)F)c1)c1ccccc1`?
HCMV inh: inactive; LASV entry inh: inconclusive; FMDV inh: inconclusive

How did N#Cc1c(NC(=O)CSc2ncnc3c2cnn3-c2ccccc2Cl)sc2c1CCCC2 do in these assays?
SARS PLpro yeast: inactive; HCMV inh: inconclusive; LASV entry inh: inconclusive; HCV inh: inconclusive; Marburg entry inh: inconclusive; FMDV inh: inactive

What do the screens show for `COc1ccc(CNc2cccc3[nH]c(C(F)(F)F)nc23)cc1OC`?
SARS PLpro yeast: inactive; HCMV inh: inactive; HCV inh: 5.6µM; FMDV inh: inactive; HCV inh confirm: 22µM; HCV cytotox: inactive

How did CCc1nc(Oc2cccc(F)c2)c2oc3ccccc3c2n1 do in these assays?
HCMV inh: inactive; LASV entry inh: inactive; FMDV inh: inactive

What do the screens show for `CCOC(=O)c1cc2c(=O)n3ccccc3nc2n(Cc2ccco2)c1=NC(=O)c1ccc(OC)cc1OC`?
SARS PLpro yeast: inactive; HCMV inh: inactive; LASV entry inh: inactive; HCV inh: inconclusive; Marburg entry inh: inconclusive; FMDV inh: inactive; HCV inh confirm: inconclusive; HCV cytotox: inactive

Results for CC(C)(C)c1cc[n+](C2=C([O-])c3ccccc3C(=O)/C2=N\S(=O)(=O)c2cccs2)cc1 ?
SARS PLpro yeast: inactive; HCMV inh: -100; LASV entry inh: inconclusive; HCV inh: 2.8µM; Marburg entry inh: 10µM; FMDV inh: 8.9µM; HCV inh confirm: 25µM; HCV cytotox: inconclusive

What do the screens show for `CC1=C(c2ccc(C)c(C)c2)S(=O)(=O)N=C1N1CCC(C(=O)NCCc2ccco2)CC1`?
HCMV inh: inactive; LASV entry inh: inactive; FMDV inh: inactive

Results for Cc1ccc(NC(=O)c2ccccc2)cc1C ?
SARS PLpro yeast: inactive; HCMV inh: inactive; HCV inh: inactive; FMDV inh: inactive

What do the screens show for `COc1ccc(S(=O)(=O)CC(=O)c2cc(C)c(O)c(C)c2)cc1`?
SARS PLpro yeast: inactive; HCMV inh: inactive; HCV inh: inactive; FMDV inh: inactive

Results for Cc1c(NC(=O)/C(C#N)=C/c2ccc(-c3cc(Cl)ccc3Cl)o2)c(=O)n(-c2ccccc2)n1C ?
SARS PLpro yeast: inactive; HCMV inh: inconclusive; LASV entry inh: inactive; HCV inh: inconclusive; Marburg entry inh: inactive; FMDV inh: inactive

Results for COc1ccccc1NC(=O)N[C@H]1CC[C@@]23CCCN2C(=O)CCC[C@H]3C1Cc1ccccc1 (some centres undefined) ?
HCMV inh: inactive

Results for CCn1c(=O)c2cc(C(=O)Nc3ccccc3OC)sc2c2ccccc21 ?
SARS PLpro yeast: inactive; HCMV inh: inactive; HCV inh: inconclusive; FMDV inh: inactive; HCV inh confirm: 14µM; HCV cytotox: inactive

How did NC(=O)C1CCN(c2nc(-c3ccccc3)nc3ccccc23)CC1 do in these assays?
SARS PLpro yeast: inactive; HCMV inh: inactive; LASV entry inh: inactive; HCV inh: inconclusive; Marburg entry inh: inactive; FMDV inh: inactive

How did CCCc1cc2c(=O)c(-c3ccc4c(c3)OCCO4)c(C)oc2cc1OS(C)(=O)=O do in these assays?
SARS PLpro yeast: inactive; HCMV inh: inconclusive; LASV entry inh: inactive; HCV inh: 2.2µM; Marburg entry inh: inactive; FMDV inh: inconclusive; HCV inh confirm: 11µM; HCV cytotox: inactive

How did CN(C)CCNC(=O)c1ccc(COc2ccc(Cl)cc2Cl)cc1 do in these assays?
SARS PLpro yeast: inactive; HCMV inh: inactive; LASV entry inh: inconclusive; HCV inh: 7.9µM; Marburg entry inh: 8.2µM; FMDV inh: inactive; HCV inh confirm: 16µM; HCV cytotox: inactive
